These results are taken from PubChem BioAssay AID743279 (National Center for Advancing Translational Sciences (NCATS), 2014).

Screen size: about 360,000 compounds; about 17,000 (4.7%) were called active. About 5% were inconclusive and are not listed. The sample holds actives, similar compounds and a random draw of the others, so the mix is not that of the screen. A number with no mark means an inactive call. No stated cut-off is given here; in the data, active means activity change below about -50%; inconclusive means mostly about -30% to -49%; inactive means weaker than that.
On the % scale 0 is the no-effect control and ±100 the full control effect.

The experiment is described as follows: qHTS for Inhibitors of Inflammasome Signaling: IL-1-beta AlphaLISA Primary Screen. The settings on record: THP-1 LPS/ATP IL-1B secretion, 16 h; at 57.5 µM, stronger effect = lower value. Summed up: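 THP-1 cells pretreated 1 hr with compounds (up to 57.5 uM final), then stimulated with LPS (250 ng/mL final) plus ATP (1.25 mM final); secreted IL-1B measured by AlphaLISA after 16 hr, decreased signal indicating inhibition.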
With `CCCCCOc1ccc(/C=C/C(=O)NCCc2nc3ccccc3[nH]2)cc1OC`, the activity change was -2.9%.
With `CC(=O)Nc1cc(-c2cccc(CO)c2)cn2c(-c3cccc(C(F)(F)F)c3)cnc12`, the activity change is -13.6%.
In the case of `COc1ccc(C(=O)C(C)OC(=O)c2cccc(S(=O)(=O)Nc3c(C)n(C)n(-c4ccccc4)c3=O)c2)cc1` (stereo not given), the activity change was -73.2% (active).
On to `O=C(CCN1CCCCC1)N=Nc1c(O)[nH]c2ccccc12`, for which the activity change is -74.6% (active).
As for `COc1ccc(OCC(=O)Nc2ccc(N3CCC(C)CC3)cc2)cc1`, the figure is 2.27%; as for `CCN1C(=O)N[C@@H](c2ccccc2)C(C(=O)OC)=C1C`, 15%.
As to `CCOC(=O)C1=CC[C@@H](c2ccccc2)N(S(=O)(=O)c2ccc(C)cc2)[C@H]1c1ccc(CC)cc1`, the activity change is 52.6%.
`C=CCC[C@H](Cc1ccc(F)cc1)C(=O)OC[C@H](C)NC(=O)[C@H](CC=C)CC(=O)N(CCO)Cc1ccccc1`: the activity change was -17.2%.
As for `COc1ccc(-c2oc(/N=C/N3CCCC3)c(C#N)c2-c2ccc(OC)cc2)cc1`, the figure is -12.8%; as for `C=CCn1c(CC(=O)Nc2cccc(OC)c2)nnc1SCC(=O)NC1CCCCC1`, -18.6%.
As for `Cn1c(SCC(=O)Nc2ccc(Br)cc2F)nnc1-c1ccco1`, the figure is -12.1%; as for `CCN1CCCC1CNC(=O)c1ccc2c(c1)NC(=O)/C(=C\c1ccccc1F)S2` (stereo not given), -14.5%; as for `CCN(C(=O)CN1C(=O)/C(=C/c2ccc(F)cc2)SC1=S)C1CCS(=O)(=O)C1` (stereo not given), 0%.
As for `Cc1cccc2cc(CN(Cc3nnnn3Cc3ccccc3)C3CCCC3)c(=O)[nH]c12`, the figure is -64.3% (active).
For the molecule `Cc1c(NC(=O)CSc2nnc(-c3cccnc3)n2N)c(=O)n(-c2ccccc2)n1C`, the activity change is 25.5%.
As for `O=C(Nc1cc(F)ccc1F)c1ccc2c(=O)n3c(nc2c1)CCC3`, the figure is -13.9%.
Next, `O=C(CNC(=O)c1ccc(-c2ccccc2)cc1)OCc1ccc(Cl)cc1`: 18.8%; `OC(c1ccccc1)c1nc(/C=C/c2ccc(C(F)(F)F)cc2)cs1` (stereo not given): 15.3%.
For `COc1cc2c(cc1OC)CN(C(C)C(=O)Nc1cccc(S(=O)(=O)N3CCOCC3)c1)CC2` (stereo not given), the activity change is -4.78%.
Next, `COc1ccc(S(=O)(=O)N(C)CC(=O)N2CCCC2)cc1`: -1.23%; `O=C1CC(C(=O)O)NC(=S)N1` (stereo not given): 3.02%.
`Cn1c(=O)c2cc(NC(=O)NCCc3cccs3)ccc2n1Cc1cccc(C(F)(F)F)c1`: the activity change was 1.3%.
For `C=CCc1ccc(OCC(O)CN2CCN(Cc3ccccc3)CC2)c(OC)c1` (stereo not given), the activity change is -7.39%.
For `CCOC(=O)c1ccc(COC(=O)c2cc(=O)[nH]c3ccccc23)o1`, the activity change is -68.1% (active).
Consider `CC(=O)Nc1ccc(S(=O)(=O)NCC(=O)OCc2cc(=O)oc3ccc4ccccc4c23)cc1`, for which the activity change was -58.2% (active).
For `CCCCC[C@@H]1C=C(C(=O)OCC)[C@H](c2ccccc2)N1S(=O)(=O)c1ccc(C)cc1`, the activity change is 37.3%.
As for `COc1ccc(CCNc2cc(C)nc3c(-c4ccc(Cl)cc4)c(C)nn23)cc1OC`, the figure is 15.4%; as for `COc1ccc2c(c1)CCCO[C@]21O[C@H](CCO)C[C@H](O)[C@H]1O`, 24.3%; as for `O=C(Nc1cccc(NC(=O)N2CCN(c3ccccc3)CC2)c1)N1CCN(c2ccccc2)CC1`, -55.8% (active).
`Cc1cc(N2CCCC2)ccc1NC(=O)COc1ccc(Cl)cc1`: the activity change is 2.28%.
As for `Cc1cccc(-n2cc(CN3CCN(C(=O)c4ncn[nH]4)CC3)c(-c3cccc(F)c3)n2)c1`, the figure is 0.119%; as for `COc1cccc2cc(C(=O)N(C)C)c(=O)oc12`, -12.7%; as for `CCOc1ccc(S(=O)(=O)NCCC(=O)NCC(C)(C)N2CCOCC2)cc1`, 12.3%.
Next, `Cc1ccc(-c2nc3ccc(Cl)cn3c2Cc2ccccc2)cc1`: -3.47%.
`COc1ccc(NC(=O)C2Cc3c(-c4ccc(Cl)cc4)ccnc3O2)cc1` (stereo not given): the activity change is -7.31%.
Turning to `CCC(c1nnnn1-c1ccc2c(c1)OCCO2)N1CCN(c2ccc(C(F)(F)F)cn2)CC1` (stereo not given), the activity change was 25.4%.
Turning to `COc1cc([N+](=O)[O-])cc([N+](=O)[O-])c1NC(=O)N1CCOCC1`, the activity change was -92.7% (active).
Next, `COC(=O)[C@@]1(Cc2ccc(OC)cc2)[C@H]2c3cc(C(=O)N4CCCC4)n(Cc4ccc(OC(F)(F)F)cc4)c3C[C@H]2CN1C(=O)c1ccccc1`: 0%; `CC(OC(=O)c1cccnc1Cl)C(=O)NC1CCCCC1` (stereo not given): -3.91%.
With `Cc1nc2ccccc2nc1CC(O)(c1ccccc1)c1ccccc1`, the activity change was 3.22%.
For the molecule `O=C(Nc1ccc(Cl)cn1)c1ccccc1-c1ccccc1`, the activity change was 7.39%.
As for `CC(C)c1nccn1S(=O)(=O)c1cc([N+](=O)[O-])ccc1Cl`, the figure is 0%; as for `COc1ccc(C(=O)CCC(=O)Nc2cccnc2)c(OC)c1`, -9.85%; as for `CCc1ccc(NC(=O)CN2C(=O)COc3ccc(S(=O)(=O)N4CCCC4)cc32)cc1`, -54.9% (active).
As for `Cc1cc([N+](=O)[O-])ccc1NS(=O)(=O)c1ccccc1`, the figure is 26.9%; as for `COc1ccc(-c2csc(Nc3ccc(O)cc3)n2)cc1`, -79.3% (active).
For `Cc1ccc(-c2ccc(CN3C(C)C(=O)N(Cc4cn(CCC5OCCCO5)nn4)CCS3(=O)=O)cc2)cc1` (stereo not given), the activity change was -2.45%.
With `Cc1nc2ccccc2nc1N/N=C/c1ccc(O)cc1O`, the activity change was 144%.
For the molecule `CCN1CCN(c2sc(S(C)(=O)=O)nc2S(=O)(=O)c2ccc(Cl)cc2)CC1`, the activity change was -97.8% (active).
Next, `CCC(c1nnnn1Cc1ccco1)N(CCc1ccccc1)Cc1cc2cccc(C)c2[nH]c1=O` (stereo not given): -4.44%.
